# In the supplement of paper PMC10849652:
# Of roughly 8,800 targets only a part is listed; those with a hit were picked by preference. About 0.5% of all pairs of compound and target were hits. Unmarked numbers belong to inactive results.
# What was measured:
# Assay in all cases: log2 fold change, soluble protein after heating vs DMSO (PISA); higher = thermal stabilisation; K562 lysate, 10 uM; active = over 0.2 and 3.5 SD of the protein, either way, in both replicates (recomputed)
# erlotinib = compound: C#Cc1cccc(Nc2ncnc3cc(OCCOC)c(OCCOC)cc23)c1 [erlotinib]
# Procedure, shortened: (§1)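 Pellets of K562 cells were dounce-homogenised in PBS pH 7.4 with 1 mM MgCl2, and the crude extract was held at 1 mg/mL protein for a 30 min treatment with 10 μM compound. Aliquots were heated for 3 min over 48°C-58°C and pooled before NP-40 was added to 0.5% at 4°C. The supernatant from 21,000xg for 90 min was quantified by TMTpro 16plex LC-MS/MS with channel sums equalised. Values are reported from duplicates as log-two fold change in thermal stability relative to solvent controls.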
# [1] = compound: C/C(=N\NC(=O)C1=CC(=CC=C1)S(=O)(=O)N2CCOCC2)/C3=C(C=CC(=C3)Cl)O
# Procedure, shortened: as §1
# [2] = compound: C1=CC(=CC=C1C2=NC3=C(N2)C=C(C=C3)C(=O)N)OC4=CC=C(C=C4)Cl
# Procedure, shortened: as §1
# [3] = compound: C1=CC2=C(C=CC(=C2)/C=C\3/C(=O)NC(=NCC4=CC=CS4)S3)N=C1
# Procedure, shortened: as §1
# [4] = compound: C1=CC2=NC=CN=C2C=C1/C=C/3\C(=O)NC(=O)S3
# Procedure, shortened: as §1
# [5] = compound: C1=CC=C(C=C1)C2=NC(=C(N2)C3=CC=NC=C3)C4=CC(=C(C=C4)Cl)O
# Procedure, shortened: as §1
# [6] = compound: C1=CC=C2C(=C1)C3=NNC4=CC=CC(=C43)C2=O
# Procedure, shortened: as §1
# [7] = compound: C1CCN(C1)C(=O)NC2=CC=CC(=C2)NC3=NC=C(C(=N3)NCCC4=CN=CN4)Br
# Procedure, shortened: as §1
# [8] = compound: C1CN(CCC1(CC2=CC=C(C=C2)Cl)N)C3=NC=NC4=C3C=CN4
# Procedure, shortened: as §1
# IRAK-1-4 Inhibitor I = compound: C1COCCN1CCN2C3=CC=CC=C3N=C2NC(=O)C4=CC(=CC=C4)[N+](=O)[O-] [IRAK-1-4 Inhibitor I]
# Procedure, shortened: as §1
# Chain of UniProt P35611 (P35611 whole entry, looked up): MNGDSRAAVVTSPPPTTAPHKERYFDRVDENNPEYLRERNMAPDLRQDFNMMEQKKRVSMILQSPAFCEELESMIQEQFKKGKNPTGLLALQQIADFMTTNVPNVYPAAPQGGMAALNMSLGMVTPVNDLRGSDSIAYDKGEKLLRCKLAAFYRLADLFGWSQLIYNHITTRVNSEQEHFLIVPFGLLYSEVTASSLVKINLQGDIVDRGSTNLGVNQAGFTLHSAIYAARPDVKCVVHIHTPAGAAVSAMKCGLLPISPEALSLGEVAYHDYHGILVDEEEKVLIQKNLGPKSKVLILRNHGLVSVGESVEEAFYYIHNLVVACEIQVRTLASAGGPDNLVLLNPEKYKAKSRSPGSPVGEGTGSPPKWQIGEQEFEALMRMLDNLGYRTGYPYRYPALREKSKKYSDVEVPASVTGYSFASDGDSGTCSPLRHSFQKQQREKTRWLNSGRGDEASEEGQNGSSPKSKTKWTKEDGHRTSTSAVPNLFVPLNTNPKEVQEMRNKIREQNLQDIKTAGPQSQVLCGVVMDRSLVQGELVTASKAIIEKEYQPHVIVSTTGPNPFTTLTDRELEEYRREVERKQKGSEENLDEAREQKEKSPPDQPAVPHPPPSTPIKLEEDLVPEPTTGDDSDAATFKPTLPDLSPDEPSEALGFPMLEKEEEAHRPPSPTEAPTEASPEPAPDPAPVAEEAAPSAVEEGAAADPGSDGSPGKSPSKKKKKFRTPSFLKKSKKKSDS
# Chain of UniProt Q9BVK2 (Q9BVK2 whole entry, looked up): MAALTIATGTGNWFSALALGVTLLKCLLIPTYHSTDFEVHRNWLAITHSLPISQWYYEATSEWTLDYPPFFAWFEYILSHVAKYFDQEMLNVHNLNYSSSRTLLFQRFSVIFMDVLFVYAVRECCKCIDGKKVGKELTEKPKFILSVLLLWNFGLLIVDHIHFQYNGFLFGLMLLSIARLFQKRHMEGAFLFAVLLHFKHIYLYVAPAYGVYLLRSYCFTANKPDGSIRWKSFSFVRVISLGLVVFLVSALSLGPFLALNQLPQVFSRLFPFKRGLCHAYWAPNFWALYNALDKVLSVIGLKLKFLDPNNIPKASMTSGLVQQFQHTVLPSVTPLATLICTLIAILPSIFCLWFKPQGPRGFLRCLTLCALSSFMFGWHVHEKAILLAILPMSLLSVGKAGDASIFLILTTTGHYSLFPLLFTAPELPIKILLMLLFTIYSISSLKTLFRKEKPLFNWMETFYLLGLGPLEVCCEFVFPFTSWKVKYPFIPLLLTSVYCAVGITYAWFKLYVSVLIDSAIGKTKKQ
# Chain of UniProt Q9UJX3 (Q9UJX3 whole entry, looked up): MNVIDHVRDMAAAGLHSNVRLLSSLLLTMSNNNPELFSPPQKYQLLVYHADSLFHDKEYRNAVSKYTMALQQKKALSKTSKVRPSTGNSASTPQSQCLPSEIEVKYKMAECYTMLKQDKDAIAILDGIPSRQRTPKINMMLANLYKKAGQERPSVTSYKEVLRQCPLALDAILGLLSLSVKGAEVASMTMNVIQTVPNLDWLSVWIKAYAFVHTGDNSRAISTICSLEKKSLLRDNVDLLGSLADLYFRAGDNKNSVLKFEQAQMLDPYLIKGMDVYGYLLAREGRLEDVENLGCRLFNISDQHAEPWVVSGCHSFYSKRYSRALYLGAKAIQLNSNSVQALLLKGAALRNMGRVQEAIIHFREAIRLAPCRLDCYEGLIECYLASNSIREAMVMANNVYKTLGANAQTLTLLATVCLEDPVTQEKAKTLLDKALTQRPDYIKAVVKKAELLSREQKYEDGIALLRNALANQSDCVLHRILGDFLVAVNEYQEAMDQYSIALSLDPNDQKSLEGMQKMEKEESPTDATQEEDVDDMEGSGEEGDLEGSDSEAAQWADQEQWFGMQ
# Chain of UniProt Q9NXU5 (Q9NXU5 whole entry, looked up): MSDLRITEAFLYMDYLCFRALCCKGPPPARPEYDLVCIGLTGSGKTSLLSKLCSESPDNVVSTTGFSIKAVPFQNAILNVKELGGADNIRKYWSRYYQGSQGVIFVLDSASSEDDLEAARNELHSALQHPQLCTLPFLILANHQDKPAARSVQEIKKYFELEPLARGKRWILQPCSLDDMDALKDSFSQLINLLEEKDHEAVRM
# Chain of UniProt Q8N8A2 (Q8N8A2 whole entry, looked up): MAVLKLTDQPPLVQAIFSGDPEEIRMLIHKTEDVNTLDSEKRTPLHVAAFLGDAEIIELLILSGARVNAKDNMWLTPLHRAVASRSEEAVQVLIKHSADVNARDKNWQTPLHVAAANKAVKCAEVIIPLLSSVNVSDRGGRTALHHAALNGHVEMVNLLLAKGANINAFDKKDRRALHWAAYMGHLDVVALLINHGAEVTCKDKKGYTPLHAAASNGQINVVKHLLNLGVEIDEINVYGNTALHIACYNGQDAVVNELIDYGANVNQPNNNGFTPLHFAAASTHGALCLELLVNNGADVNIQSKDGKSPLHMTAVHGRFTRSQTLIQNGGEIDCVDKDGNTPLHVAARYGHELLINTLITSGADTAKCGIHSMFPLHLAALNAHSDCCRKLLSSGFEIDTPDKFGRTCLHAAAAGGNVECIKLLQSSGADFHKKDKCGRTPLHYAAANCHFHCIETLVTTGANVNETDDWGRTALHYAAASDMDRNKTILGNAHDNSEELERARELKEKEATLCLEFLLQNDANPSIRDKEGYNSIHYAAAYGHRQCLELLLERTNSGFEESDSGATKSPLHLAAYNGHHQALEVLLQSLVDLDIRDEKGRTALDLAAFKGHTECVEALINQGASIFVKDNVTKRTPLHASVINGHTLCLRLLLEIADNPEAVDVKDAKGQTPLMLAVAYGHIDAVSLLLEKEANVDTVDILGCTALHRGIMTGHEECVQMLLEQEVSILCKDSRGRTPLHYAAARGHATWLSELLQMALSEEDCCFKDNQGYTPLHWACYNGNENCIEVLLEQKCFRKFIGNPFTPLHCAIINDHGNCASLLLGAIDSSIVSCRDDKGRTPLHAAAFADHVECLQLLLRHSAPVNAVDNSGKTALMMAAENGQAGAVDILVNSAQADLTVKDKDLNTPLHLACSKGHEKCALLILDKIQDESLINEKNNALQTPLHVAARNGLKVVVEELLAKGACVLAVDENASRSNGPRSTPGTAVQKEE
# Chain of UniProt P54886 (P54886 whole entry, looked up): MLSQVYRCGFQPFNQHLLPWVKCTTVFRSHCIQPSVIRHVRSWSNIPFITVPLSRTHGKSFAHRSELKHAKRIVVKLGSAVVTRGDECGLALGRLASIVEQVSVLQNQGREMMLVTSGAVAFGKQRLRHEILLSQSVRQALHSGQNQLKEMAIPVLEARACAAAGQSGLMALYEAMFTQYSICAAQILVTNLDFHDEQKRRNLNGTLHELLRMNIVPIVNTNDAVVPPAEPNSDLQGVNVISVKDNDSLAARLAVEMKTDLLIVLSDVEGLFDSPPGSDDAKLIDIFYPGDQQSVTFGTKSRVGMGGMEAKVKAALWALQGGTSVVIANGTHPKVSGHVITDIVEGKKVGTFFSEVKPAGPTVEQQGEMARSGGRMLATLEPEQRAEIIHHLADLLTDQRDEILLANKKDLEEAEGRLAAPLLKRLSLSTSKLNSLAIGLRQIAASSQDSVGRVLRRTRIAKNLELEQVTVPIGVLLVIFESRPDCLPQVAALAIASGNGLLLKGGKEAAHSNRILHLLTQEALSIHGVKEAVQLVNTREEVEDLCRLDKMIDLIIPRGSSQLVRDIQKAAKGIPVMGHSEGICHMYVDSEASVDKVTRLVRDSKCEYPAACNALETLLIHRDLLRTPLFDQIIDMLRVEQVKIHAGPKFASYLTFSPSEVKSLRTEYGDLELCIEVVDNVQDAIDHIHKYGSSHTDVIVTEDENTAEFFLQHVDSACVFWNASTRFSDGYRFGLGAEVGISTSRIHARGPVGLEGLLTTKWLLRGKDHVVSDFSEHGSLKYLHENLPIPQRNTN
# Chain of UniProt P51825 (P51825 whole entry, looked up): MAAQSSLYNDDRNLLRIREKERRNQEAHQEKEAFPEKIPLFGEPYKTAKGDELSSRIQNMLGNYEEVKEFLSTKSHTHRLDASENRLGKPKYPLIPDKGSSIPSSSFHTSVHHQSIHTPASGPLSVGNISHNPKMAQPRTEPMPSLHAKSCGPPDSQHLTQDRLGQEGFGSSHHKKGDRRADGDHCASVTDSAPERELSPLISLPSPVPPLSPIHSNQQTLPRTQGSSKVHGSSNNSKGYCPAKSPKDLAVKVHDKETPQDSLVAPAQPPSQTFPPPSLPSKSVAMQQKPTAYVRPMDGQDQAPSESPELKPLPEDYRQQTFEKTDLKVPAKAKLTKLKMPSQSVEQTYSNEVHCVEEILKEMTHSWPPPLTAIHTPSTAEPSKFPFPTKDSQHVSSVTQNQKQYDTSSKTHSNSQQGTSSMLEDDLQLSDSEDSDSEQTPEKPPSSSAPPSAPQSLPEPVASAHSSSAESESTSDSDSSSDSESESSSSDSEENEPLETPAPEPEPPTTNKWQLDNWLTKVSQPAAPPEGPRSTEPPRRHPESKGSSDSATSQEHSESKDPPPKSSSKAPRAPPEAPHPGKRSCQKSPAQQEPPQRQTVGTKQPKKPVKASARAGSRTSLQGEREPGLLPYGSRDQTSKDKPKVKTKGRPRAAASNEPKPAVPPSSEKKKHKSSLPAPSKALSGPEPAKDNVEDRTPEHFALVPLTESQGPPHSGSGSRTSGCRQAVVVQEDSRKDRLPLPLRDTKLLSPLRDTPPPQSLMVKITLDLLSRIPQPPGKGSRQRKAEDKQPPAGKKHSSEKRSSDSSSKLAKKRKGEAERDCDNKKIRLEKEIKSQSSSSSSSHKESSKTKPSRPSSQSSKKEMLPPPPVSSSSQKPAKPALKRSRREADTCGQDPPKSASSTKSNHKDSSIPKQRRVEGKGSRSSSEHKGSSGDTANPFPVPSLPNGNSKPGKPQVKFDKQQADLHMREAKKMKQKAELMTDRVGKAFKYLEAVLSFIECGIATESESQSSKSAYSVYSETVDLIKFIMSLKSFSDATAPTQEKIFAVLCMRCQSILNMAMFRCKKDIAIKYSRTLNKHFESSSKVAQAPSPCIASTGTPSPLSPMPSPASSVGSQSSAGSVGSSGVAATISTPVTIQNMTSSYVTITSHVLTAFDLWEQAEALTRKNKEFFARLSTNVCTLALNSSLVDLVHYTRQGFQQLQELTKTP
Target,log2 fold change (erlotinib),log2 fold change [1],log2 fold change [2],log2 fold change [3],log2 fold change [4],log2 fold change [5],log2 fold change [6],log2 fold change [7],log2 fold change [8],log2 fold change (IRAK-1-4 Inhibitor I)
ANP32E (UniProt Q9BTT0),0.006,-0.006,0.016,-0.021,0.012,-0.004,-0.065,-0.025,0.011,0.023
ANAPC7 (UniProt Q9UJX3),-0.001,0.006,0.002,0.024,-0.016,0.003,0.027,0,-0.017,0.005
ACADS (UniProt P16219),-0.013,0.021,-0.013,0.062,-0.012,0.001,-0.046,0.01,0.027,0.017
AFF1 isoform 2 (UniProt P51825),-0.001,-0.085,0.027,0.071,-0.068,-0.007,-0.041,-0.002,0.005,0.021
AIP (UniProt O00170),-0.006,-0.032,-0.015,-0.004,-0.012,0.018,0.026,-0.002,0.016,-0.012
AIMP2 (UniProt Q13155),0.021,0.062,-0.01,0.006,0.002,-0.016,-0.001,0.014,-0.036,0.008
ARHGAP25 isoform 4 (UniProt P42331),0.029,0.045,0.026,-0.031,-0.031,-0.002,-0.029,0.007,0.034,-0.006
AGL (UniProt P35573),0.007,0.002,0.003,-0.021,-0.01,0.008,-0.035,-0.017,-0.006,0.001
ARL15 (UniProt Q9NXU5),-0.035,0.004,-0.009,0.011,0.079,-0.033,0.005,0.004,-0.031,0.038
ACTG1 (UniProt I3L4N8),0.118,0.163,-0.016,0.029,-0.2,0.054,-0.207,-0.142,-0.143,-0.013
ALDH18A1 (UniProt P54886),0.029,-0.039,-0.017,0.02,-0.015,-0.016,-0.025,-0.022,0.001,-0.006
ADK (UniProt P55263),0.219,-0.024,-0.028,0.132,-0.079,0.047,0.011,-0.049,0.026,0.063
APOBEC3C (UniProt Q9NRW3),0.054,0.058,-0.029,0.066,0.056,-0.017,0.015,0.031,-0.003,0.038
ACAT1 (UniProt P24752),0.011,0.006,-0.015,0.015,0.017,-0.002,-0.007,-0.028,0.015,0.017
ACIN1 (UniProt E7EQT4),0.001,-0.16,0,0.05,-0.027,-0.057,-0.009,0.008,-0.027,0.012
ABL1 isoform 2 (UniProt P00519),0.026,-0.005,-0.013,0.026,-0.027,0.033,-0.022,-0.035,0.015,-0.01
ARGLU1 (UniProt Q9NWB6),-0.008,0.069,-0.039,0.009,-0.034,-0.057,-0.002,0.003,-0.047,0.025

Target,log2 fold change (erlotinib),log2 fold change [1],log2 fold change [2],log2 fold change [3],log2 fold change [4],log2 fold change [5],log2 fold change [6],log2 fold change [7],log2 fold change [8],log2 fold change (IRAK-1-4 Inhibitor I)
ALG8 (UniProt Q9BVK2),0.022,-0.102,-0.082,0.018,0.016,-0.062,-0.001,0.053,0.012,-0.007
AARS2 (UniProt Q5JTZ9),0.013,-0.047,-0.05,0.004,-0.013,0.005,-0.026,-0.008,0.038,-0.024
APOB (UniProt P04114),-0.028,-0.001,-0.032,-0.029,-0.021,0,-0.055,-0.067,0.015,0.097
ANP32E isoform 3 (UniProt Q9BTT0),,-0.079,,-0.002,-0.011,,0.012,0.075,-0.01,
ADD1 isoform 3 (UniProt P35611),-0.027,0,0.033,0.011,-0.01,-0.004,0.011,-0.015,-0.014,-0.021
AKAP11 (UniProt Q9UKA4),0.114,0.232,0.037,0.095,0.016,0.059,-0.361 (active),-0.064,0.017,-0.071
ANKRD30A (UniProt Q9BXX3),,,,,0.035,-0.06,,0.415,0.144,-0.176
ALDH1B1 (UniProt P30837),-0.064,0.027,-0.035,-0.004,0.031,0.009,0.262 (active),-0.025,0.048,0.038
"ACAT1, A0A5F9ZHJ0",,,,,,-0.128,,,,0.075
ANXA13 isoform 2 (UniProt P27216),-0.078,0.111,-0.121,-0.019,-0.083,-0.029,0.029,,,-0.174
ALDH18A1 isoform 2 (UniProt P54886),,-0.298,,-0.142,,0.092,-0.05,,,0.046
ACVR1 (UniProt Q04771),,,,,0.074,,,,,
"ADK, A0A5F9ZH76",,,,,0,,,,,
ANXA2 (UniProt H0YL33),-0.153,,0.088,,-0.108,-0.027,,,,-0.031
ANKRD44 isoform 2 (UniProt Q8N8A2),-0.034,-0.035,0.002,-0.083,-0.016,,-0.257,-0.059,-0.032,
ACLY isoform 2 (UniProt P53396),,-0.122,,0.002,-0.018,0.012,-0.034,-0.027,-0.029,-0.053
AIF1L (UniProt Q9BQI0),-0.035,,-0.008,,-0.014,0.012,,0.329,-0.008,-0.049
